# Assay outcomes: PubChem, National Center for Advancing Translational Sciences (NCATS)
# G9a block = inhibitors of human histone lysine methyltransferase G9a; G9a H3K9 monomethylation, AlphaScreen, 2 h; Potency, µM (top dose mostly 102 µM), without a hit: top-dose activity, negative = inhibition, actives largely listed as inhibitors; 350,000 compounds, 8.8% hits; further: on the % scale 0 is the no-effect control and ±100 the full control effect; nearly all actives have a fitted effect of over 75% in size
#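 Methyltransferase reactions run at room temperature for 2 h (20 nM enzyme, 500 nM biotin-H3K9 peptide, 20 uM SAM) after a 15 min compound preincubation; product detected by AlphaScreen beads and anti-H3K9me1 antibody.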
# Sfp inh = inhibitors of Bacillus subtilis Sfp phosphopantetheinyl transferase; Q9F4F7; Biochemical Sfp PPTase activity, qHTS; Potency, µM, without a hit: largest response in the series, negative = inhibition, hits mostly inhibitors; 310,000 compounds, 3.5% hits; AID 1490;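 further: the enzyme is Sfp with the accession as filed and its product quenches rhodamine fluorescence; 0% = enzyme reaction without inhibitor and -100% = no enzyme wells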
#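 Compounds were incubated with enzyme (final 15 nM) for 15 min at room temperature before substrate addition started the reaction. Fluorescence at 525 nm excitation, 598 nm emission was recorded immediately and after 30 minutes.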
# L3MBTL1 inh = blocks human L3MBTL1 | Potency, µM (series often up to 57.1 µM), inactives show top-dose activity, negative = inhibition, actives largely listed as inhibitors | 230,000 compounds, 0.66% hits | AlphaScreen L3MBTL1–H3K9me1 peptide binding | Q9Y468; further: on the % scale 0 is the no-effect control and ±100 the full control effect; nearly all actives have a fitted effect of over 60% in size
# Target sequence (Q9Y468 whole entry, looked up): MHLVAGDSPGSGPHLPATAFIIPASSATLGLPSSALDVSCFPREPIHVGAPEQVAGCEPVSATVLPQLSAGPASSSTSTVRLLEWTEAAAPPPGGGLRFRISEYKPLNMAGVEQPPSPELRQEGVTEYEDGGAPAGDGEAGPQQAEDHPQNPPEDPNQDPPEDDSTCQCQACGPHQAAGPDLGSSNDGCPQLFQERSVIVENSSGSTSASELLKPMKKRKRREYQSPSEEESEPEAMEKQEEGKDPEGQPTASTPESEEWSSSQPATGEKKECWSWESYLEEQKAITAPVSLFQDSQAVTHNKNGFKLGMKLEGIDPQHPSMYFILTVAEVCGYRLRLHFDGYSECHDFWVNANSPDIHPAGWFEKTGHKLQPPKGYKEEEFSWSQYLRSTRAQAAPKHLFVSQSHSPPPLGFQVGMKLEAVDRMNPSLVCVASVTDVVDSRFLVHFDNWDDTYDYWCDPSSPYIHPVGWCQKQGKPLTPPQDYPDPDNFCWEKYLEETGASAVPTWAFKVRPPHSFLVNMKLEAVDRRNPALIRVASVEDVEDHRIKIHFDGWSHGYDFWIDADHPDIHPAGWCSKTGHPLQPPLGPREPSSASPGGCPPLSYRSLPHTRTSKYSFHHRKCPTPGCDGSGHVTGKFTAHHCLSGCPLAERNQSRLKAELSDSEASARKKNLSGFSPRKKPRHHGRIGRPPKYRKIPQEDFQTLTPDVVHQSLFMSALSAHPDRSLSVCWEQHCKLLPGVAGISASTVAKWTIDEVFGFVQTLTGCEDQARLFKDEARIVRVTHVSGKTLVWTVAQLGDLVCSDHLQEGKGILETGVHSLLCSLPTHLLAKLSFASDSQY
#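 AlphaScreen assay: L3MBTL1 (50 nM final) was preincubated 30 min at room temperature with biotinylated H3(1-15)K9me1 peptide (75 nM final), then 30 min with library compounds; streptavidin donor and nickel chelate acceptor beads (10 ug/mL final) added, 30 min dark.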
# JMJD2A Tudor = JMJD2A Tudor domain (human) inhibition. O75164. AlphaScreen JMJD2A-Tudor / H3K4me3 peptide binding. Potency, µM (doses to about 114 µM), for inactives: at the top dose activity change, negative = inhibition, hits mostly inhibitors. 390,000 compounds, 4.4% hits; further: on the % scale 0 is the no-effect control and ±100 the full control effect; nearly all actives have a fitted effect of over 50% in size
# HP1b binding inh = HP1-beta chromodomain-methylated histone interaction inhibition. AlphaScreen HP1-beta / biotin-H3K9me3 peptide binding. Potency, µM (titrated, usually from 114 µM), inactives show at the top dose activity change, negative = inhibition, most hits filed as inhibitors. P83916. 390,000 compounds, 0.56% hits. AID 540317; further: nearly all actives have a fitted effect of over 70% in size
#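 AlphaScreen: HP1-beta (50 nM) preformed 30 min with biotin-H3(1-18)K9me3 peptide (50 nM) in PBS pH 7.4, 0.01% Tween-20. Compound added for 30 min at RT, then streptavidin donor/nickel chelate acceptor beads (10 ug/mL) for 30 min.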
# BAZ2B block = inhibitors of human BAZ2B bromodomain; 360,000 compounds, 4.4% hits; Q9UIF8; Potency, µM (series often up to 114 µM), for the others: at the highest dose activity change, negative = inhibition, most hits filed as inhibitors; AlphaScreen BAZ2B-H3K14Ac peptide displacement; further: on the % scale 0 is the no-effect control and ±100 the full control effect; nearly all actives have a fitted effect of over 60% in size
#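 BAZ2B 50 nM plus b-H3(5-23)K14Ac 50 nM, PBS pH 7.4/0.01% Tween-20, 30 min RT; compound added (max 110 uM), 30 min RT; streptavidin donor/Ni-chelate acceptor beads 10 ug/mL final, 20 min dark; AlphaScreen read.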
# Active calls of the source: *; u = inconclusive; x = no result given; ! = a repeat was not active; [ ] = remark or other dose. Hits are enriched below; roughly 12% of the tested compounds scored in any of these assays. The call rests on the fitted dose curve; in most records, active means well fitted curve in the direction sought with a large enough effect; inconclusive means small, poorly fitted or top-dose-only effect, or another doubt; inactive means no such curve, though single readings can be large; an effect the other way counts as inactive or inconclusive. Potency means the concentration at half of the fitted maximal effect.
SMILES,G9a block,Sfp inh,L3MBTL1 inh,JMJD2A Tudor,HP1b binding inh,BAZ2B block
CCOC(=O)c1c(/N=C/c2ccc(OC)cc2O)sc2c1CCN(C)C2,x,-22%,25µM*,45µM*,u,40µM*
O=S1(=O)C=C(Sc2nc3ccccc3s2)c2ccccc21,u,50µM*,x,-16%,52%,-1%
Cc1nc2ccccc2c(=O)n1Cc1ccco1,8%,8%,-3%,-3%,55%,-3%
Cc1nn(Cc2cccc(C(N)=O)c2)c(C)c1Br,7%,18%,1%,-14%,8%,-11%
COc1ccc(N=Nc2cc(OC)c(N)cc2OC)cc1,x,x,x,45µM*,50µM*,x
COc1ccc(C2=Nn3c(nnc3-c3ccccc3OC)SC2)c(OC)c1,x,-21%,x,-19%,x,x
CCc1ccccc1-n1c(-c2ccncc2)n[nH]c1=S,5.6µM*,-14%,22%,10µM*,28%,0%
COc1ccccc1C1=Nn2c(nnc2-c2ccccc2OC)SC1,x,3%,x,-8%,x,x
CCOC(=O)C(C)NC(=O)c1cc2c(=O)[nH]c3ccc(C)cc3c2s1 (stereo unspecified),-3%[59 µM],x,x,1%,34%,6%
NN1C(=O)NC(c2ccccc2)(c2ccccc2)C1=O,8%[59 µM],16%,x,25µM*,29%,-5%
S=c1[nH]nc(-c2cc(-c3ccccc3)n[nH]2)n1/N=C/c1ccc(Br)s1,28µM*,25µM*,u,u,u,56µM*
O=C(O)COCC(=O)N1CCN(C2c3ccccc3-c3ccccc32)CC1,-23%,8%,-1%,-6%,-5%,-9%
NC(=O)NC(=O)CSc1nc(C2CCCCC2)n(-c2ccccc2)n1,-7%[59 µM],7%,-2%,-10%,1%,-3%
O=C(COC(=O)COc1ccc(Cl)cc1Cl)NC1CCCC1,-43%,x,3%,-5%,48%,-2%
CCC(C)NC(=O)CC1Oc2ccc(Cl)cc2NC1=O (stereo unspecified),45µM*,-16%,x,-11%,47%,11%
CCN1CCN(C(=O)c2ccccc2NC(=O)c2ccc(Cl)cc2)CC1,45µM*,14%,x,-14%,7%,-8%
O=C(NNc1ccc([N+](=O)[O-])cc1)Nc1ccccc1,u,u,2%,-30%,u,-27%
Cc1ccc(-c2c[n+](Cc3ccc(Cl)cc3)c3n2CCC3)cc1,-23%,19%,3%,-10%,-3%,-26%
O=c1oc2c3c(ccc2c2ccccc12)OCN(Cc1ccc(Cl)cc1)C3,1.4µM*,x,x,-15%,39%,-27%
COc1ccccc1N1CCN(S(=O)(=O)c2c(C)nc3sccn3c2=O)CC1,2%[59 µM],x,x,-8%,9%,-11%
N#Cc1ccc(OCCN2CCc3ccccc3C2)cc1,x,x,x,25µM*,u,x
O=C(O)CCc1ccc(-c2ccccc2)n1NC(=O)c1sc2ccccc2c1Cl,50µM*,-3%,x,4%[57.1 µM],-21%,u
O=C(O)CC(NC(=S)NCc1ccccc1)C(=O)O (stereo unspecified),u,-6%,x,-2%,36%,-16%
Cc1ccc(N2C(=O)NC(C(F)(F)F)(C(F)(F)F)C3=C2CC(C)(C)CC3=O)cc1,12%[59 µM],-2%,3%,-15%,31%,u
O=C(CCN1C(=O)/C(=C\c2ccccc2)SC1=S)N1CCCCC1,-11%[59 µM],3%,x,-23%,-13%,-10%
SMILES,G9a block,Sfp inh,L3MBTL1 inh,JMJD2A Tudor,HP1b binding inh,BAZ2B block
O=C(NCc1ccccc1)C12CN(Cc3ccccc3)CC1C(c1cccc([N+](=O)[O-])c1)=NO2 (stereo unspecified),8.9µM*,1%,-9%,-22%,16%,u
CC1CC(C)CN(C(=O)c2ccc3c(c2)N(Cc2ccccc2)CCS3)C1 (stereo unspecified),40µM*,u,x,u,11%,u
COc1ccc(N2CCN(C(=O)Cn3c(-c4cccs4)cc4ccccc43)CC2)cc1,u,x,x,-31%,-2%,-36%
CCC(Sc1nc2sc(C(=O)OC)c(C)c2c(=O)n1N)C(=O)N(CC)CC (stereo unspecified),-5%,-5%,x,-16%,31%,u
O=C1C2C3C=CC(C3=C(c3ccccc3)c3ccccc3)C2C(=O)N1CCO (stereo unspecified),-26%[59 µM],5%,x,-33%,5%,-9%
CCN1CCN(CC(O)COC(c2ccccc2)c2ccccc2C)CC1 (stereo unspecified),3.2µM*,u,x,5.6µM*,u,22µM*
CCN1CCN(Cc2ccc(NC(=O)c3ccc(C)c(NC(=O)c4ccno4)c3)cc2C(F)(F)F)CC1,-46%[59 µM],15%,x,-20%,37%,-15%
CC(=O)c1cccc(NC(=O)Cn2c(=O)c(CNc3ccc(C)cc3)cc3cc4c(cc32)OCCO4)c1,u,x,x,-32%,3%,u
C#CCCCO/N=C1/C[C@@H](O)[C@@H](O)[C@@H]2[C@@H]3C(=O)N(C4CCCCC4)C(=O)[C@H]3CC[C@H]12,x,19%,x,x,x,x
O=[N+]([O-])c1cccc(S(=O)(=O)c2ccc(NCCOCCO)c([N+](=O)[O-])c2)c1,13%,13%,x,-23%,24%,-11%
OC[C@@H]1O[C@H](OC2[C@@H](O)[C@@H](O)[C@@H](O)O[C@@H]2CO)[C@H](O)[C@@H](O)[C@@H]1OC1O[C@H](CO)[C@@H](O)[C@H](O)[C@@H]1O (stereo partly specified),x,-6%,x,x,x,x
COc1cccc(/C=C2/SC(=O)N(CC(=O)N3CCc4ccccc4C3)C2=O)c1OCC(=O)O,-35%[59 µM],56µM*,x,-5%,42%,1%
CCOC(=O)N1CCC(NC2CCCCCCC2)CC1,-43%[59 µM],-1%,54%,7%,26%,29%
COCCc1nn2c(=O)cc(COC(=O)COc3ccccc3C)nc2s1,19%[59 µM],x,x,-26%,59%,-12%
Cc1cc(=O)c(C(=O)O)cn1Nc1ccc(F)cc1,u,-8%,x,50µM*,-11%,u
O=C(NC(Cc1ccccc1)C(=O)O)/C(=C/c1cccc([N+](=O)[O-])c1)NC(=O)c1ccco1 (stereo unspecified),5%[59 µM],16%,x,-7%,0%,-1%
O=C(NC(Cc1ccccc1)C(=O)O)/C(=C\c1ccco1)NC(=O)c1ccccc1Br (stereo unspecified),u,50µM*,u,-10%,42%,-22%
COc1ccc2c(c1)sc(=N)n2C,20µM*,2%,x,8%,32%,-16%
C=C(C)C(=O)Nc1cccc(C2=NOC3(C2)C[C@@H](C(N)=O)N(C(=O)/C=C/CC)C3)c1 (stereo partly specified),u,15%,x,10µM*,10µM*,7.1µM*
Cc1cc(=O)[nH]c(N=N/C(=N/Nc2ccccc2C)c2ccccc2)n1,28µM*,7%,x,u,u,u
S=c1[nH]nc([C@@H]2C[C@H]2c2ccccc2)n1-c1ccccc1,2µM*,-15%,-3%,18µM*,-5%,-9%
